Screening data deposited in PubChem BioAssay by National Center for Advancing Translational Sciences (NCATS).
CRE Fsk mod: Cell signaling CRE-BLA (Fsk stim). Potency, µM (series often up to 38.2 µM), usual class: activators. CHO CRE-bla reporter (cAMP response element driving beta-lactamase), forskolin EC10, beta-lactamase ratio. actives 2.5% (n = 71,000); active means well fitted activation curve with a large enough effect in the signal ratio, with a control signal flat, not every such curve was filed as active; inconclusive means small, poorly fitted or top-dose-only effect, or effect the other way, or a change in a side signal; the % refers to the signal ratio
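Titrated compounds plus EC10 NKH 477 on CHO CRE-bla cells, 3 h, 37 °C. CCF4, 2 h RT. Ratio 460/530 nm → AC50.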
ERK AVP block: qHTS Assay for Inhibitors of the ERK Signaling Pathway using a Homogeneous Screening Assay. HEK293-V1b, vasopressin-stimulated pERK AlphaScreen. Potency, µM (titrated, usually from 57.5 µM), usual class: inhibitors. actives 0.99% (n = 72,000). AID 995, 2007; further: nearly all actives have a fitted effect of over 55% in size
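Phosphorylated ERK1/2 detected via AlphaScreen bead proximity in lysates of V1b-expressing HEK293 cells given 25 nM vasopressin for 5 min after 30 min compound exposure (37 °C). AC50 from Hill equation; basal DMSO 0%, vasopressin 100%.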
TSHR agonist: qHTS Assay for Agonists of the Thyroid Stimulating Hormone Receptor; Potency, µM (highest dose often 57.1 µM), usual class: activators; HEK293-CNG-TSHR cells (CNG channel as cAMP sensor), membrane potential dye, cAMP; Thyrotropin receptor (Homo sapiens), P16473; AID 926, 2007; actives 0.48% (n = 73,000); active means well fitted activation curve with a large enough effect in the main read-out, with a control signal flat, not every such curve was filed as active; inconclusive means small, poorly fitted or top-dose-only effect, or a change in a side signal; inactive means no such curve, though single readings can be large or run the other way; reference of the percent scale not stated here;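 further: the control signal comes from parental cells without the receptor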
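HEK 293 cells stably expressing TSHR and a modified CNG channel, with CNG-only parental cells as counterscreen, were preloaded 60 min at room temperature with membrane potential dye containing 100 uM RO 20-1724. Compound exposure was 30 min, and depolarization was read as fluorescence at 590 nm.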
HEK293 cAMP cs: qHTS Assay for Agonists of the Thyroid Stimulating Hormone Receptor: Activators of Intracellular cAMP Concentrations in Parental HEK 293; AID 938, 2007; parental HEK293 CNG cAMP sensor, membrane potential fluorescence; actives 2.5% (n = 73,000); Potency, µM (titrated, usually from 57.1 µM), actives largely listed as activators; further: nearly all actives have a fitted effect of over 55% in size
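Parental HEK 293 cells stably expressing a modified CNG channel (no TSHR) report cAMP rise as membrane depolarization. Membrane potential dye with 100 uM RO 20-1724 was loaded for 60 min at room temperature, then compound added for 30 min; fluorescence read at 590 nm.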
Of the large screens only hits and unclear results are named; the others gave an inactive call. The list is not random: actives were taken first. Their share in the collection is about 6%. Unless noted, the call rests on the fitted dose curve; in most records, active means well fitted curve in the direction sought with a large enough effect; inconclusive means small, poorly fitted or top-dose-only effect, or another doubt; inactive means no such curve, though single readings can be large; an effect the other way counts as inactive or inconclusive.

CNC1CC(N)[C@H](O)[C@@H](O[C@@H]2OC(CO)C3OC4(OC(C(N)CO)C(O)C(O)C4O)O[C@@H]3[C@H]2O)C1O (some centres undefined)	none (no result: CRE Fsk mod, TSHR agonist, HEK293 cAMP cs)
COc1ccc(OC)c(S(=O)(=O)N2CCC(C(=O)Nc3cccc(C(F)(F)F)c3)CC2)c1	CRE Fsk mod inconclusive, ERK AVP block 15.8µM, TSHR agonist inconclusive
CC(C)c1nc2oc3c(NCC4CCCO4)ncnc3c2c2c1COC(C)(C)C2 (centres undefined)	CRE Fsk mod 1µM, ERK AVP block inconclusive
CCOc1ccc2nc(NC(=O)CSc3nc4c(c(=O)n(C)c(=O)n4C)n3C(C)C)sc2c1	CRE Fsk mod 4µM, ERK AVP block inconclusive
N[C@@H](CO)C(=O)NNCc1ccc(O)c(O)c1O	none
O=C(O)C1CC2(C1)CC(C(=O)O)C2 (centres undefined)	none
COc1ccc(-n2nc(C(=O)Nc3ccc4c(c3)OCO4)c3ccccc3c2=O)cc1	CRE Fsk mod inconclusive, TSHR agonist inconclusive, HEK293 cAMP cs 16µM
CCn1c(SCC(=O)Nc2nc3ccc(OC)cc3s2)nc2c1c(=O)n(C)c(=O)n2C	CRE Fsk mod 2µM, ERK AVP block inconclusive
CC(=O)N1CC=CC1(CC(C)C)C(=O)NCc1ccccn1 (centres undefined)	none
C/C(CCC(=O)OC[C@@H]1O[C@H](C#Cc2ccccc2)C=C[C@@H]1Oc1ccc(C)cc1)=N/O[C@@H](C)c1cn([C@H]2COC[C@H]2O)nn1	none (no result: CRE Fsk mod)
CCC[C@@H]1C[C@@]1(CCC)C(NC(=O)c1ccccc1)c1cccc(Cl)c1 (some centres undefined)	none
O=C(Nc1ccccc1N1CCOCC1)c1ccc(Br)o1	CRE Fsk mod inconclusive, TSHR agonist inconclusive, HEK293 cAMP cs inconclusive
NC(=O)CSc1nc2scc(-c3ccco3)c2c(=O)n1-c1ccccc1	CRE Fsk mod inconclusive, ERK AVP block inconclusive (no result: TSHR agonist)
C1CCC(c2nn3c(-c4n[nH]c5c4CCC5)nnc3s2)CC1	CRE Fsk mod 13µM, ERK AVP block inconclusive, TSHR agonist inconclusive, HEK293 cAMP cs 32µM
COc1ccccc1N1CCN(CCN(C(=O)c2ccc(I)cc2)c2ccccn2)CC1	TSHR agonist inconclusive, HEK293 cAMP cs inconclusive (no result: ERK AVP block)
COc1ccc(C)cc1NCc1cccc(OC)c1OC	ERK AVP block inconclusive (no result: TSHR agonist)
CCn1c2ccccc2c2cc(NC(=O)C3CCN(S(=O)(=O)c4cccs4)CC3)ccc21	none
COc1ccc(-c2nc3cnc(N(C)C)nc3n(CCC#N)c2=O)cc1	CRE Fsk mod 0.4µM
CCCC(=O)c1c(NC(C)C)cc(C)oc1=O	CRE Fsk mod 13µM
CC(=O)C1=C(C)NC(SCC(=O)c2ccccc2)=C(C#N)C1c1ccco1 (centres undefined)	CRE Fsk mod inconclusive
O=C1Nc2ccccc2[C@]1(O)Cc1ccccn1	none
CCCCNc1nc(C)nc2c1nc(-c1ccccc1)n2CC(C)(C)CN(C)C	TSHR agonist inconclusive, HEK293 cAMP cs 32µM
CCNc1ncc2nc(-c3cccc(C#N)c3)c(=O)n(Cc3cccc(OC)c3)c2n1	CRE Fsk mod 0.32µM
CSc1ncccc1C(=O)OCC(=O)Nc1cc(C(F)(F)F)ccc1N1CCOCC1	CRE Fsk mod 12.6µM, TSHR agonist inconclusive, HEK293 cAMP cs inconclusive
Cc1noc(C)c1-c1ccc2ncnc(NCCN3CCOCC3)c2c1	CRE Fsk mod inconclusive
COc1ccc(-c2nnc3ccc(SC(C(C)=O)C(C)=O)nn23)cc1OC	CRE Fsk mod 6.3µM
COc1ccc(N2C(=O)C(Cl)=C(N(CCO)Cc3ccccc3)C2=O)cc1	ERK AVP block 13µM (no result: TSHR agonist)
c1ccc(Cn2nnnc2C(c2cccs2)N2CCc3ccccc3C2)cc1 (centres undefined)	TSHR agonist inconclusive, HEK293 cAMP cs 10µM
O=C(Nc1nc2ccccc2n1CCOc1ccc(Cl)cc1)c1ccco1	CRE Fsk mod inconclusive, TSHR agonist inconclusive, HEK293 cAMP cs 25µM
O=C(c1cccc(F)c1)N1C2C=CC(C2)C1(C(F)(F)F)C(F)(F)F (centres undefined)	CRE Fsk mod inconclusive, TSHR agonist 25µM
CCn1c(SCC(=O)N2CCCc3ccccc32)nc2cccnc21	CRE Fsk mod inconclusive, ERK AVP block inconclusive
Nc1nc2c(c(=O)[nH]1)CN(c1ccc(S(N)(=O)=O)cc1)CN2	none
COc1ccc(-c2nc3cnc(N4CCN(C)CC4)nc3n(Cc3cccc(OC)c3)c2=O)cc1	CRE Fsk mod inconclusive, ERK AVP block inconclusive
FC(F)(F)c1ccccc1-c1nc(NCc2cccnc2)c2ccccc2n1	none
COc1ccc2c3c(ccc2c1)N[C@H](C(=O)O)CC3	none
CCOC(=O)c1sc(NC(=O)c2ccc3ncsc3c2)nc1C	CRE Fsk mod 13µM (no result: ERK AVP block)
